Screening data (PubChem)
D1 PAM: enhances dopamine response at the human D1 receptor | hit rate 0.036% among 360,000 | P21728 | HEK293 TREx D1 cells, calcium flux, dopamine EC20 potentiation | potentiation, % at 10 µM; in the data active = potentiation above about 30%; note: 0% is about no effect
D1 antag: antagonists of human D1 dopamine receptor; P21728; HEK293 TREx D1 cells, calcium flux, dopamine EC80; active compounds read low; activity change, negative = inhibition, % at 10 µM; hit rate 3.2% among 360,000; AID 504652; in the data active = activity change below about -30%; note: % is set by controls: 0 for no effect and ±100 for the full control effect
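Allosteric or orthosteric antagonism assessed as attenuation of the calcium response to EC80 dopamine, added 180 s after compound, in induced HEK293 Trex D1 cells loaded with no-wash calcium dye.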
D1 agonist: agonists of human D1 dopamine receptor; P21728; HEK293 T-REx D1 cells, calcium flux, agonist mode; activation, % at 2 µM; hit rate 1% among 360,000; AID 504660; in the data active = activation above about 30%; note: 0% is about no effect
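Agonism was scored from calcium flux recorded over 180 s (1 read/s) after pintool compound addition, following a 10-cycle baseline. Cells were inducible force-coupled HEK293 TREx D1, plated overnight at 30 C and loaded with no-wash calcium dye.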
D3 antag: blocks the human D3 dopamine receptor. P35462. D3R cells, DiscoveRx beta-arrestin luminescence, antagonist mode; active compounds read low. max response, negative = inhibition, %. hit rate 2.5% among 360,000; in the data active = max response below about -50%; note: % is set by controls: 0 for no effect and ±100 for the full control effect
Target sequence (P35462 whole entry, looked up): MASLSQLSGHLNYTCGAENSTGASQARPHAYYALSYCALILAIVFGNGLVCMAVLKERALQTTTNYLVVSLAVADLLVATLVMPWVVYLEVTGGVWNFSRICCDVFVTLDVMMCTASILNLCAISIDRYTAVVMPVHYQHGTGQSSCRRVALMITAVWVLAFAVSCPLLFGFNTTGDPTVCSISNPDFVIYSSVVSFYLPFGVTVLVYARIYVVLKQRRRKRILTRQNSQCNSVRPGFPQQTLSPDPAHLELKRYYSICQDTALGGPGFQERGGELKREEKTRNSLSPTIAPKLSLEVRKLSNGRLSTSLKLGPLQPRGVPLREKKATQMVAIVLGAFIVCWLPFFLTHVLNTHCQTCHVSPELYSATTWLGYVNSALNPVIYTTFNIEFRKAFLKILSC
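Cells expressing the human receptor were seeded at 1500 cells/well, incubated overnight at 37 degrees C in 5% CO2, then exposed to library compounds with dopamine controls for 90 minutes at 37 degrees C before luminescent detection.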
DRD3 agonist: D3 dopamine receptor (human) agonism | hit rate 0.58% among 410,000 | max activation, % | D3R DiscoveRx beta-arrestin cells, luminescence, 90 min; in the data active = max activation above about 30%; note: 0% is about no effect
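Cells at 1500/well, incubated overnight, then treated with pinned compounds (dopamine as control) for 90 min at 37 degrees C. DiscoveRx reagent added for 30 - 60 minutes at room temperature; luminescence read.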
* marks the source's active call; other numbers are inactive results; ! = not active in a repeat. An excerpt weighted towards active compounds, which were near 6.1% of everything screened.

What do the screens show for `CCCCCCCC1CC(CSc2ncn[nH]2)OC1=O` (centres undefined)?
D1 PAM: -7; D1 antag: -13; D1 agonist: -2; D3 antag: 27; DRD3 agonist: -12

What do the screens show for `COc1ccccc1CNCC(=O)Nc1cc(S(=O)(=O)N2CCCCC2)ccc1C`?
D3 antag: -51*; DRD3 agonist: 15

Results for CCOC(=O)COc1ccc(S(=O)(=O)N2CCN(c3ccccc3)CC2)cc1 ?
D1 PAM: -7; D1 antag: -11; D1 agonist: 6; D3 antag: 18; DRD3 agonist: 12

What do the screens show for `COC(=O)c1sccc1S(=O)(=O)N(CC(=O)NCc1ccccc1)c1ccc(C)c(C)c1`?
D1 PAM: -6; D1 antag: -6; D1 agonist: 1; DRD3 agonist: 0

What do the screens show for `COc1ccccc1NC(=S)NC(=O)CCc1ccccc1`?
D1 PAM: -5; D1 antag: -11; D1 agonist: 6; D3 antag: -14; DRD3 agonist: 2

What do the screens show for `O=C(c1ccco1)N1CCN(C(=O)c2cnn(-c3cccc(F)c3)c2C2CCNCC2)CC1`?
D1 PAM: -8; D1 antag: -6; D1 agonist: 1; D3 antag: 1; DRD3 agonist: 84*!

What do the screens show for `CCN(CC)CCCNC(=O)CSc1nc2nc(C)c(Cc3c(F)cccc3Cl)c(C)n2n1`?
D1 PAM: -1; D1 antag: -5; D1 agonist: 4; DRD3 agonist: 2

How did CCC(=O)c1ccc2ncccc2c1 do in these assays?
D1 PAM: -8; D1 antag: -30*; D1 agonist: 0; D3 antag: 8; DRD3 agonist: -1

Results for Cc1ccc(OCc2nc3ccccc3n2CCOc2ccc(Cl)cc2)cc1 ?
D1 PAM: 0; D1 antag: 15; D1 agonist: 41*; DRD3 agonist: -1

What do the screens show for `COc1ccc2nc(N(Cc3cccnc3)C(=O)c3ccc(Cl)cc3)sc2c1`?
D1 PAM: -4; D1 agonist: 5; DRD3 agonist: 60*

What do the screens show for `CCCCn1c(-c2csc(CCC)c2)n[nH]c1=S`?
D1 PAM: -3; D1 antag: -13; D1 agonist: 57*; D3 antag: -10; DRD3 agonist: 4

Results for O=C(C1CCCN(S(=O)(=O)c2ccccc2)C1)N1CCCCC1 (centres undefined) ?
D1 PAM: -6; D1 antag: -22; D1 agonist: 4; D3 antag: 1; DRD3 agonist: 1

Results for CCC1CN(C(=O)N2CCC(C(=O)NCCC3=CCCCC3)CC2)c2cc(C)ccc2O1 (centres undefined) ?
D1 PAM: -3; D1 antag: -31*; D1 agonist: 1; DRD3 agonist: 2

What do the screens show for `O=C(NCCc1ccc(F)cc1)C(=O)NCC(c1cccs1)S(=O)(=O)c1cccs1` (centres undefined)?
D1 PAM: -3; D1 agonist: 42*; DRD3 agonist: -1

What do the screens show for `NCCCC[C@H](NC(=O)[C@@H]1CCCN1C(=O)[C@@H]1CSSC[C@H](N)C(=O)N[C@@H](Cc2ccc(O)cc2)C(=O)N[C@@H](Cc2ccccc2)C(=O)N[C@@H](CCC(N)=O)C(=O)N[C@@H](CC(N)=O)C(=O)N1)C(=O)NCC(N)=O`?
DRD3 agonist: -18

How did Cc1nnc2c(NCCc3ccccc3)nc3ccccc3n12 do in these assays?
D1 PAM: -1; D1 antag: -9; D1 agonist: 0; D3 antag: 7; DRD3 agonist: 0

How did CC[C@H]1OC(=O)[C@H](C)[C@@H](O[C@H]2C[C@@](C)(OC)[C@@H](O)[C@H](C)O2)[C@H](C)[C@@H](O[C@@H]2O[C@H](C)C[C@H](N(C)C)[C@H]2O)[C@](C)(O)C[C@@H](C)/C(=N\OCOCCOC)[C@H](C)[C@@H](O)[C@]1(C)O do in these assays?
DRD3 agonist: 5

What do the screens show for `Cc1ccc(OCc2cc(C(=O)Nc3ccccc3)oc2C)cc1`?
D1 PAM: 3; D1 antag: -2; D1 agonist: 5; D3 antag: 14; DRD3 agonist: 3

What do the screens show for `Nc1nonc1-c1noc(-c2ccccc2)n1`?
D1 PAM: -3; D1 antag: -13; D1 agonist: -1; D3 antag: -63*; DRD3 agonist: -4

Results for Cc1cc(NC(=O)CSc2nc3ccccc3n2CC(=O)N2CCC(C)CC2)no1 ?
D1 PAM: 0; D1 antag: -10; D1 agonist: -1; D3 antag: 29; DRD3 agonist: -15

Results for COc1cnc(-c2ccccn2)nc1N(C)c1ccccc1 ?
D1 PAM: 10; D1 antag: -5; D1 agonist: 6; D3 antag: -68*; DRD3 agonist: -22

How did CN1CCN(C(=O)c2ccc(COc3ccc(Cl)cc3Cl)cc2)CC1 do in these assays?
D1 PAM: -9; D1 antag: -55*; D1 agonist: 26; D3 antag: -89*; DRD3 agonist: -22

How did COc1cc(C(=O)N(c2ccc(C)c(C)c2)C2C=CS(=O)(=O)C2)cc(OC)c1OC (centres undefined) do in these assays?
D1 PAM: -2; D1 antag: -12; D1 agonist: 1; D3 antag: 9; DRD3 agonist: 4

Results for Cc1[nH]c2ccccc2c1C(O)CN1CCN(c2cccc(C(F)(F)F)c2)CC1 (centres undefined) ?
D1 PAM: -15; D1 antag: -59*; D1 agonist: 31*; D3 antag: -74*; DRD3 agonist: -10

How did Cc1ccc(C(=O)N2CCC(C(=O)NC3CCCCCC3)CC2)cc1 do in these assays?
D1 PAM: 3; D1 antag: -1; D1 agonist: 4; D3 antag: -3; DRD3 agonist: 3

What do the screens show for `Cc1ccc(Cl)cc1-c1cc(C(=O)NCC2CCCCC2)[nH]n1`?
D3 antag: -70*; DRD3 agonist: -23

How did C=CCn1c(CNC(=O)c2cccs2)nnc1SCc1ccc(Cl)cc1Cl do in these assays?
D1 PAM: -2; D1 antag: 3; D1 agonist: 60*; D3 antag: 3; DRD3 agonist: -6

How did CN(C)S(=O)(=O)c1ccc(C(=O)OCc2nnc(-c3ccccc3)o2)cc1 do in these assays?
D1 PAM: 4; D1 antag: -17; D1 agonist: 9; D3 antag: -7; DRD3 agonist: 5

How did O=S(=O)(Nc1cccc(S(=O)(=O)N2CCCCC2)c1)c1ccccc1F do in these assays?
D3 antag: 8; DRD3 agonist: 3

What do the screens show for `O=C(NCC(c1cccnc1)N1CCN(c2ccccc2F)CC1)c1ccccc1` (centres undefined)?
D1 PAM: -7; D1 antag: -32*; D1 agonist: 1; D3 antag: 3; DRD3 agonist: 4
